HPGD inh – qHTS Assay for Inhibitors of HPGD (15-Hydroxyprostaglandin Dehydrogenase); 15-hydroxyprostaglandin dehydrogenase [NAD(+)] (Homo sapiens), P15428; purified HPGD, NADH fluorescence kinetic, PGE2 substrate; Potency, µM, inactives show top-dose activity change, negative = inhibition, usual class: inhibitors; actives 4.3% (n = 150,000); also: potency is read from the fitted curve at half-maximal effect
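20 nM HPGD preincubated 15 min at room temperature with compound in 50 mM Tris-HCl pH 8, 0.01% Tween 20. Started with 1 mM NAD+ and 30 uM prostaglandin E2; NADH fluorescence (360/450 nm) read 5 times over 30-s intervals, last minus first.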
ALDH1A1 block – qHTS Assay for Inhibitors of Aldehyde Dehydrogenase 1 (ALDH1A1); actives 7.3% (n = 220,000); Potency, µM (highest dose often 75.3 µM), without a hit: top-dose activity, negative = inhibition, usual class: inhibitors; Purified ALDH1A1, NADH fluorescence, propionaldehyde substrate;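 also: potency is read from the fitted curve at half-maximal effect; plate controls were no enzyme wells and a reference inhibitor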
Target sequence (P00352 whole entry, looked up): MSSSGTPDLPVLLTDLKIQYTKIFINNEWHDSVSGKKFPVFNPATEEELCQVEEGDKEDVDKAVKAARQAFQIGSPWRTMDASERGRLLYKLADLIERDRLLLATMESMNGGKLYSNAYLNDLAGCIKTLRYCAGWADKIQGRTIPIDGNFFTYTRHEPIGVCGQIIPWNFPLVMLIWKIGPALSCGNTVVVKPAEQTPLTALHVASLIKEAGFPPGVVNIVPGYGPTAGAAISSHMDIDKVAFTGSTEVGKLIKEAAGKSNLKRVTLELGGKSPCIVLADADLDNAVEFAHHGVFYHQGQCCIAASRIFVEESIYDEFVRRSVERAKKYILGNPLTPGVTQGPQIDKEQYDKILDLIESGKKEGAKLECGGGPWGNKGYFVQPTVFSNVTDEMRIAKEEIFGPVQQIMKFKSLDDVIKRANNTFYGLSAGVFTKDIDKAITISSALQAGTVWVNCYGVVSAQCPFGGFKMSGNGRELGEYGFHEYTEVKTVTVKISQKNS
PNC assembly inh – High Content Assay for Compounds that inhibit the Assembly of the Perinucleolar Compartment; PC3M PTB-GFP, PNC prevalence imaging, 16 h; active compounds read low; activity change (PNC), negative = inhibition, % at 10 µM; actives 3.1% (n = 140,000);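 active = readout at or below -70, meaning at least 70% loss of cells showing the perinucleolar compartment, a nuclear body marking cancer cells; inconclusive = readout between -30 and a set limit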;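 also: plate controls were DMSO wells for no effect and camptothecin positive control wells for full effect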
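Read-out is percentage of cells bearing a perinucleolar compartment, from automated 20x imaging of fixed, Hoechst-stained PC3M PTB-GFP cells. Cells were seeded 4 h, then exposed 16 h to compound (23 nl of library stock) in duplicate plates.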
The depositor's hits bear a star; ? = inconclusive; / = no result shown; ! = repeats disagree; [ ] = dose if it differs, or a comment. An excerpt weighted towards active compounds, which were near 11% of everything screened. Unless noted, calls follow the shape of the dose curve; as a rule, active = well fitted inhibition curve with a large enough effect (not every such curve was filed as active); inconclusive = small, poorly fitted or top-dose-only effect, or another doubt; inactive = no such curve, though single readings can be large or run the other way. Unless noted, % is scaled to controls: 0 for no effect and ±100 for the full control effect.

SMILES	HPGD inh	ALDH1A1 block	PNC assembly inh
Cc1cccn2c(NCC3CCCO3)c(C(C)C)nc12 (configuration not stated)	?	?	-127*
O=C1NCN(c2ccccc2)C12CCN(C[C@H]1COc3ccccc3O1)CC2	-5%	-11%	/
O=c1[nH]c(=O)n(Cc2ccccc2)c(O)c1C=Nc1ccc(CN2CCOCC2)cc1	/	14µM*	27
N=C(N)n1cc(/C=N\N=C(N)N)cn1	-13%	-3%[13.5 µM]	/
CCCCN(CC)c1c([N+](=O)[O-])cc(C(F)(F)F)cc1[N+](=O)[O-]	-7%	0%	/
C[N+](=O)[O-]	-3%	10%	/
C[N+]1([O-])[C@H]2CC[C@H]1CC(OC(=O)[C@@H](CO)c1ccccc1)C2 (some centres not stated)	-9%	12%[13.5 µM]	/
Nc1ccccc1C(=O)O	-20%	?	/
Clc1ccc(N2CC3CCC(C2)N3)nn1	-11%	11%	/
CC(C)C(=O)Nc1ccc([N+](=O)[O-])c(C(F)(F)F)c1	-17%	2%	/
CCCCn1c(O)c(C(CC)=Nc2cccc(C(=O)O)c2)c(=O)[nH]c1=O	?	?	-90*
O=c1c2ccccc2nc(/C=C/c2cccnc2)n1Cc1ccccc1	/	5µM*	/
O=C(O)[C@@H](Br)[C@H](Br)C(=O)O	-4%	15%[13.5 µM]	/
CC(=O)c1ccc(OC(C)C)c(Cc2c(O)[nH]c(=S)[nH]c2=O)c1	/	18µM*	/
Nc1ccc(-c2ccc(N)c(Cl)c2)cc1Cl	-10%	?	/
O=C(O)CF	-2%	0%	/
COc1ccccc1OCC#CCN1CCOCC1	/	0%	/
Cc1oc(-c2ccc(Cl)cc2)nc1CS(=O)CC(=O)N1CCC2(CC1)OCCO2 (configuration not stated)	-7%	3%	68
Cc1ccc(N=Cc2c(O)n(C)c(=O)n(C)c2=O)nc1	?	?	-6
O=C(OCC(=O)c1ccc([N+](=O)[O-])cc1)/C(=C/c1ccc(Cl)cc1)NC(=O)c1ccccc1	-15%	7.9µM*	?
O=C(CN1C(=O)CN=C(c2ccccc2Cl)c2cc(Cl)ccc21)NCc1ccco1	4%	7%	-21
O=C(Cc1ccccc1)N1CCN(Cc2c[nH]c3ccccc23)CC1	-9%	25µM*	-23
Clc1ccc2ccccc2c1	-2%	-5%	/
C/C=C1/C[C@@H](C)[C@](O)(CO)C(=O)OCC2=CCN3CC[C@@H](OC1=O)C23 (some centres not stated)	1%	7%	/
CN1CC(C(=O)c2ccc(Cl)cc2)C(c2ccc(N(C)C)cc2)C1 (configuration not stated)	/	10µM*	/
SMILES	HPGD inh	ALDH1A1 block	PNC assembly inh
Cc1cc(C=C2C(=O)NC(=S)NC2=O)c(C)n1-c1ccc2c(c1)OCO2	8.9µM*	2.8µM*	?
N#Cc1cccc(NC(=O)N2CCCC3(CCN(C(=O)Oc4ccccc4)CC3)C2)c1	0%	2%	/
COc1c2c(cc3c1OCO3)C13C=CC(OC)CC1N(C2)CC3O (configuration not stated)	-11%	9%	/
O=C(O)CS(=O)(=O)C(c1ccccc1)c1ccccc1	-9%	3%[13.5 µM]	/
S=P(C1CCCCC1)(C1CCCCC1)[C@H](c1cccnc1)N1CCCC1	2%	-16%[13.5 µM]	/
C[C@@]12CCC(=O)C=C1C=C[C@H]1[C@H]3CC[C@](O)(CCC(=O)O)[C@]3(C)CC[C@@H]12	-3%	13%[20.9 µM]	/
CCN1C[C@@]2(COC)CC[C@H](O)[C@@]34[C@@H]2C[C@@H]([C@@H]13)[C@]1(O)C[C@@H](OC)C2C[C@H]4[C@H]1[C@H]2OC(C)=O	3%	6%[20.9 µM]	/
Cc1cccc(N2C(=O)NC(=O)/C(=C\c3cc(C)n(-c4sc5c(c4C#N)CCCC5)c3C)C2=O)c1C	4µM*	0.25µM*	17
Cc1ccc(N)cc1[N+](=O)[O-]	-8%	?	/
C=CC(=C)C	2%	17%	/
CCOC(=O)CC(SP(=O)(OC)OC)C(=O)OCC (configuration not stated)	-21%	11µM*	/
CN(C)C(=S)SC(=S)N(C)C	-20%	3.5µM*	/
COC(=O)Nc1cccc(OC(=O)Nc2cccc(C)c2)c1	-27%	?	/
CN1CCc2nc(CO)c(CO)cc2C1	/	7%[13.5 µM]	/
CCCCn1c(O)c(C=NCCCn2ccnc2)c(=O)[nH]c1=O	-14%	18µM*	4
CCc1cccc(CC)c1N(COC)C(=O)CCl	-3%	3%	/
Cl/C=C/Cl	-13%	16%	/
CC1O[C@@H](OC2CC(O)[C@@]3(CO)C4C(O)C[C@@]5(C)C(C6=CC(=O)OC6)CC[C@]5(O)C4CC[C@]3(O)C2)C(O)C(O)C1O (some centres not stated)	-2%	0%	/
O=C=NC1CCCCC1	-4%	28µM*!	/
Oc1ccc2c3c1OC1C(O)CC[C@]4(O)C(C2)N(CC2CCC2)CC[C@]314 (some centres not stated)	-1%	0%	/
CCOC(=O)CN(C#N)c1nc(N(C)C)nc(N(C)C)n1	/	10µM*	/
C[C@]12N[C@@H](Cc3ccccc31)c1ccccc12	-1%	-2%	/
CCOC(=O)CBr	-12%	?	/
CCC(=NCCN1CCOCC1)c1c(O)n(-c2ccccc2C)c(=O)[nH]c1=O	-9%	?	-15
O=P(O)(OP(=O)(O)c1ccccc1)c1ccccc1 (tested in a mixture with another compound)	-9%	0%[13.5 µM]	/
SMILES	HPGD inh	ALDH1A1 block	PNC assembly inh
Cc1ccc(N2C(=O)NC(=O)/C(=C/C=C/c3ccco3)C2=O)cc1	7.1µM*	?	?
CCOC(=O)C1CCN(/C=C2\C(=O)NC(=S)N(CC)C2=O)CC1	/	-6%	/
C[C@@H]1CC[C@@]2(OC1)O[C@H]1[C@@H](O)[C@H]3[C@@H]4CC[C@H]5C[C@@H](O[C@@H]6O[C@H](CO)[C@H](O[C@@H]7O[C@H](CO)[C@@H](O)[C@H](O[C@@H]8OC[C@@H](O)[C@H](O)[C@H]8O)[C@H]7O[C@@H]7O[C@H](CO)[C@@H](O)[C@H](O[C@@H]8O[C@H](CO)[C@@H](O)[C@H](O)[C@H]8O)[C@H]7O)[C@H](O)[C@H]6O)[C@H](O)C[C@]5(C)[C@H]4CC[C@]3(C)[C@H]1[C@@H]2C	-5%	20µM*	/
CCCCn1c(O)c(C(CC)=NCCc2ccccc2)c(=O)[nH]c1=O	-12%	?	7
CCCCCCCCCCCCCCCC[N+](C)(C)C	-12%	1%	/
CCOC(=O)c1c(/N=C/C2C(=O)NC(=S)NC2=O)sc(C)c1C	/	20µM*	/
COC(=O)[C@H]1C(=O)[C@H](C(=O)OC)[C@@H]2CC[C@H]1N2C	3%	0%[13.5 µM]	/
COC(=O)c1ccc(N2C(=O)CC(N3CCC(O)(c4ccc(Br)cc4)CC3)C2=O)cc1 (configuration not stated)	-9%	3.2µM*	52
Cc1cc(C=O)c(C)n1C1CCCCC1	-7%	22µM*	-9
CNC(=O)CSP(=S)(OC)OC	-8%	?	/

High-throughput results (PubChem)
